Compounds without any hit were thinned out: in the full panel of roughly 83,000, 20% have a hit.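 Interpretation: 100, growth as untreated; towards 0, rising growth inhibition; 0, no net growth; 0 to -100, cell death. Compounds scoring below 10 were considered active.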 Unmarked numbers belong to inactive results. Activity calls are given as the source filed them.

The test system of the experiment is HL-60(TB) leukemia. The experiment in a line: NCI-60 one-dose screen, 48 h (100 = growth as untreated, 0 = no growth, -100 = all killed). Conditions: 10 µM unless noted.
For the compound `O=C(/C=C/C12c3ccccc3C(c3ccccc31)C1C(=O)N(c3ccccc3)C(=O)C12)c1ccc(Cl)cc1` (stereo not given), the growth was 10.7%.

For `COc1cc(CSc2nc3ccc(Cl)cc3c(=O)n2-c2ccccc2)cc(OC)c1OC`, the growth is 90.8%.

As for `N#C/C(=C\c1cccc2cnccc12)n1nnc2cccc(F)c21`, the growth was 1.65% (active).

Turning to `COc1cc(NCCCCCN=C(N)NC(N)=NC(C)C)c2ncccc2c1`, the growth was 1.51% (active).

In the case of `COc1cc(-c2nc3c(ncc4ccc(=O)n(-c5ccccc5)c43)s2)cc(OC)c1OC`, the growth was 94.1%.

For `COc1cc(/C=C2\CN(S(=O)(=O)c3ccccc3)C/C(=C\c3cc(CN4CCCC4)c(O)c(OC)c3)C2=O)cc(CN2CCCC2)c1O`, the growth is -14.8% (active).

`COc1ccc(C(=O)c2cc(OC)c(OC)c(OC)c2)cc1OC(=O)C(Cl)(Cl)Cl`: the growth is -45.3% (active).

For the compound `Cc1cc[c-]cc1.Fc1c[c-]c(-c2ccccn2)c(F)c1.[Pt+2].c1ccc(P(C[PH+](c2ccccc2)c2ccccc2)c2ccccc2)cc1`, the growth was -25.7% (active).

For `CCN(CC)c1ccc(/C=C\c2cc(C)c3cc(C)ccc3n2)cc1`, the growth was 21.5%.

As to `COc1ccc(-c2nc3sccn3c2-c2nc3c([nH]2)C(=O)c2ccccc2C3=O)cc1`, the growth was 94%.

`Fc1ccc(-c2cc(C(Cl)Cl)no2)cc1`: the growth is 136%.

Regarding `CN1C(=O)c2cc(Cl)nc3c(NC(=O)c4cccc(Cl)c4)c(Cl)c(NC(=O)c4cccc(Cl)c4)c1c23`, the growth was -30.7% (active).

In the case of `CC(=O)c1c[nH]c2ccccc12`, the growth is 114%.

Consider `Cn1[nH]cc(/C=N/C(N)=O)c1=O`, for which the growth is 110%.

For `CCCOc1ccc2nc(NC(=O)OC)[nH]c2c1`, the growth was 3.05% (active).

With `O=C(Nc1ccc(Nc2ccncc2)cc1)c1ccc([N+](=O)[O-])cc1`, the growth is -75.2% (active).

Take `Cc1[nH]n(C(=S)Nc2nc3cc(Cl)c(F)cc3s2)c(=O)c1N=Nc1ccc(F)c(Cl)c1`: the growth is 127%.

As for `COC(=O)[C@H](C)NC(=O)NC(=O)NC(=O)CI`, the growth is -51% (active).

On to `O=C(/C=C/c1ccc(Cl)cc1)c1ccc(Nc2nc(NCCO)nc(Nc3ccc(Cl)cc3)n2)cc1`, for which the growth is 99.4%.

Consider `C/C=C(/C)C(=O)O[C@@H]1CC(C)(C)CC2C34OC(=O)[C@@]21CC[C@@]3(C)[C@]1(C)CCC2C(C)(C)C(=O)CC[C@]2(C)C1C[C@@H]4Cl` (stereo not given in full), for which the growth is 101%.

As to `c1ccc2c(-c3cnn4cc(-c5ccc(N6CCNCC6)cc5)cnc34)ccnc2c1`, the growth was -55.7% (active).

Take `Cn1cc(-c2csc(-c3cn(C)c4ccc(F)cc34)n2)c2cnccc21`: the growth is -44.8% (active).

For `O=C(NC1CC(F)C1)c1cc2cccnc2n1-c1ccc(Cl)c(Cl)c1` (stereo not given), the growth is 97.2%.

For the compound `O=[N+]([O-])c1ccc(Sc2cccc[n+]2[O-])c2nonc12`, the growth was -49.1% (active).

As for `Oc1ccc(C#CCOc2ccccc2)cc1CNCCN(Cc1ccccn1)Cc1ccccn1`, the growth was -13.6% (active).

In the case of `COc1cc2c(cc1OCCCCn1c(-c3cc(=O)c4ccccc4o3)nc3ccccc31)N=C[C@@H]1CCCN1C2=O`, the growth is 91.2%.

As to `OCC1OC2C(NC(=S)N2c2ccccc2)C(O)C1O` (stereo not given), the growth was 90.8%.

Turning to `COc1cc(C(=O)/C=C/c2c(-c3ccc(F)cc3)nc3sc(C)cn23)cc(OC)c1OC`, the growth is -34% (active).

For `Cc1cc(C(O)CN(C)C)cc2c1ccc1cc(C(C)C)ccc12` (stereo not given), the growth is -52.8% (active).

As to `COc1ccc(-c2c[nH]c(C(=O)O)c2-c2cc(OC)c(OC)c(OC)c2)cc1`, the growth is -13.8% (active).

With `CC(C)OCC(CCl)OC(=O)Nc1ccccc1` (stereo not given), the growth is 97.3%.

For `COc1ccc(C(Cc2ccccc2)NCCN2CCOCC2)cc1` (stereo not given), the growth was 93.8%.

For `COC12C=C/C(=C(/C(=O)OCc3ccncn3)C(=O)CCCCCCCCC3(OC)C=C/C(=C(/C(=O)OCc4ccncn4)C(=O)CCCCCCCC1)O3)O2`, the growth was -17.1% (active).

On to `C#CC(OC(=O)N(C)C)(c1ccccc1)c1ccc(F)cc1` (stereo not given), for which the growth is 127%.

In the case of `CC1CC(C)(C)OB(OC(C)CC(C)(C)OB2OC(C)CC(C)(C)O2)O1` (stereo not given), the growth was 103%.

Take `COc1cc(/C=C/c2cc(/C=C/c3ccc(O)c(OC)c3)[nH]c(=O)n2)ccc1O`: the growth is 61.3%.

In the case of `Clc1ccccc1[C@@H]1C[C@@H]2Cc3cc(Br)c4ccccc4c3N1O2`, the growth was 7.98% (active).

In the case of `COC(=O)Nc1ccc(NC(=O)OC)cc1`, the growth is 95.9%.

Consider `Nc1nc(-c2ccc(Cl)cc2)nc2c1sc(=S)n2-c1ccccc1`, for which the growth is 103%.

For `COc1ccc(-c2cc(-c3ccc(N(C)C)cc3)nc(NC(=O)c3cccnc3)n2)cc1`, the growth was 109%.
